# Experimental data: PubChem BioAssay AID1220 (Sanford-Burnham Center for Chemical Genomics, 2008)
# The campaign covered roughly 190,000 compounds. About 1,300 (0.68%) were called active. For the sample, actives were picked, then their nearest neighbours and some compounds at random. A number with no mark means an inactive call. Rule as the data show it: active = inhibition above about 50%; inactive = the rest.
# Molecular target: Mannose-6-phosphate isomerase (Homo sapiens) (UniProt P34949)
# Experiment: human PMI inhibitors, high substrate, primary screen, biochemical, fluorescence intensity, high mannose 6-phosphate (AID 1220)
# Conditions: recombinant PMI enzyme, coupled fluorescence intensity; at 20 µM; hits give high values
# Sequence of Mannose-6-phosphate isomerase (Homo sapiens) (P34949 whole entry, looked up): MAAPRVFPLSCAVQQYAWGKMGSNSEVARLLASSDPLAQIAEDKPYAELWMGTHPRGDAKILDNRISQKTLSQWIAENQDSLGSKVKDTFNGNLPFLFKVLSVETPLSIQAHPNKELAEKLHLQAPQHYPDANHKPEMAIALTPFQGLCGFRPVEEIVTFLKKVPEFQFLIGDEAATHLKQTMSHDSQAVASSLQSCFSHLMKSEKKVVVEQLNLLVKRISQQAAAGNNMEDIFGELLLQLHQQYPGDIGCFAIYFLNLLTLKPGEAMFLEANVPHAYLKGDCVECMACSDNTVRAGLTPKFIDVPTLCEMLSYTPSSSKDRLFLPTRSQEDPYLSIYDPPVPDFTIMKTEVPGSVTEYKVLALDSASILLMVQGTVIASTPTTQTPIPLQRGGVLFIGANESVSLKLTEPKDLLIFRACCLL
row,SMILES,inhibition
1,CC(CC(=O)O)Nc1ccccc1O (stereo not drawn),49.3%
2,CCOc1ccccc1NC(=O)CCN(c1ccc(C)cc1)S(=O)(=O)c1ccccc1,5.3%
3,Cc1nn(C)c(C)c1NC(=O)CC12CC3CC(CC(C3)C1)C2,-1.3%
4,Cc1nc2sc(C(c3ccccc3)N3CCOCC3)c(O)n2n1 (stereo not drawn),3.4%
5,CCNC(=S)N1CCN(C(c2ccccc2)c2ccccc2)CC1,18.7%
6,Cc1nc(NC(=O)CN(C)S(=O)(=O)c2ccc(Br)cc2)sc1C,1.7%
7,O=C(O)COc1ccccc1C(Nc1cccnc1)c1cc(Cl)c2cccnc2c1O (stereo not drawn),32%
8,N#CC1=C(N)Oc2c(O)cc3ccccc3c2C1c1ccsc1 (stereo not drawn),30.3%
9,CC12CN3CC(C)(CN(C1)C3c1ccc3ccccc3c1O)C2=O (stereo not drawn),53.1% (active)
10,O=C(Nc1cccc(S(=O)(=O)N2CCCCC2)c1)c1ccc(OCC2CCCO2)cc1 (stereo not drawn),2.6%
11,O=[N+]([O-])c1cc(Cl)c(O)c2ncccc12,32.5%
12,COc1ccc(Cl)cc1-n1c(C)ccc1C,-6.6%
13,CCCn1cc(S(=O)(=O)CC(=O)Nc2ccc(OC)cc2OC)c2ccccc21,56.6% (active)
14,Cc1nn(CC(=O)Nc2sc3c(c2C#N)CCC(C(C)(C)C)C3)c(C)c1[N+](=O)[O-] (stereo not drawn),21%
15,O=C(NCCN1CCCCC1)c1cc(OCC(F)(F)F)ccc1OCC(F)(F)F,7.9%
16,Cc1ccc(C(C(=O)NCc2ccco2)N(C(=O)Cc2cccs2)c2cccnc2)cc1 (stereo not drawn),-5%
17,CCOC(=O)/C(C#N)=C\c1cc(OC)c(OC)cc1[N+](=O)[O-],69.6% (active)
18,CCN(CC)c1ccc(/C=N/N2CCN(Cc3ccc(C)cc3)CC2)c(O)c1,30.3%
19,CCc1ccc(C(=O)CSc2ncn[nH]2)cc1,-20.5%
20,CCC(C)(C)n1nnnc1CN1CCC(NC(=O)c2ccc(Br)cc2)CC1,7%
21,CCOC(=O)C1CCN(c2c(NCc3ccc(C(=O)N(C)Cc4ccccc4)cc3)c(=O)c2=O)CC1,-6.2%
22,COc1ccccc1N1CSC2=C(C#N)C(c3ccc(SC)cc3)CC(=O)N2C1 (stereo not drawn),7.1%
23,CC1CCC/C(=C\Nc2ccc(C(=O)O)cc2)C1=O (stereo not drawn),25.7%
24,Cc1nn(-c2ccccn2)c2c1-c1nc(N3CCOCC3)ncc1CC2,57.5% (active)
25,COCC(C)NC(=O)C(C)Oc1ccccc1 (stereo not drawn),-3.4%
26,Cc1n[nH]c(=S)n1/N=C/c1ccc(-c2ccccc2[N+](=O)[O-])o1,21.2%
27,COC1=C(OC)C(=O)C(CCCCCCCCCCO)=C(C)C1=O,78.2% (active)

row,SMILES,inhibition
1,O=C(Nc1ccc2oc(-c3ccc(F)cc3)nc2c1)c1ccccc1F,1%
2,CC(=O)Nc1cccc(NC(=S)Nc2ccc(F)cc2F)c1,55.8% (active)
3,O=C(Cc1ccccc1F)Nc1cccc2cccnc12,-1.1%
4,COc1cccc(CN2CCN(C(=O)Nc3ccc([N+](=O)[O-])cc3)CC2)c1,10.7%
5,O=C(c1ccc(Cl)cc1)c1c[nH]c(C(=O)NNc2cccc(Cl)n2)c1,4.5%
6,Nc1ccc(O)cc1C(=O)OCC(=O)c1ccc(C2CCCCC2)cc1,60.3% (active)
7,Cc1ccc(/C=N/Nc2nc(N3CCOCC3)nc(N3CCOCC3)n2)o1,-10.9%
8,COc1ccc(CC(=O)Nc2ccccc2N2CCOCC2)cc1OC,-2.2%
9,O=C1CC(=O)C(n2cncn2)C(c2ccc(Cl)cc2Cl)C1 (stereo not drawn),14.4%
10,CC1=CC(=O)C=C(C)C1=NOc1ccc([N+](=O)[O-])cc1,53.2% (active)
11,COc1cc(C(=O)Oc2cc(C)cc(C)c2)cc(OC)c1OC,9.6%
12,COCCCNC(=O)Cc1ccccc1OC,-3.4%
13,O=C(CN1C(=O)COc2ccccc21)N1CCc2ccccc21,1.2%
14,N#Cc1c(N2CCCCC2)nc(N2CCCCC2)c2c1CCN(Cc1ccccc1)C2,8%
15,Cn1nnnc1SCCNCc1ccc(Cl)cc1,3.8%
16,S=C(NCCc1ccccc1)Nc1cccc2cnccc12,57.3% (active)
17,CCOc1cc(C(=O)Nc2ccc3c4c(cccc24)C(=O)N3CC)cc(OCC)c1OCC,-4.4%
18,O=[N+]([O-])c1ccc(N2CCN(CCO)CC2)c2ncccc12,65% (active)
19,O=C1C(Cl)=C(NCCCO)C(=O)c2ccccc21,2.8%
20,COC(=O)/C=C1\N/C(=N\c2nc(C)cc(C)n2)N(c2ccc(C)cc2)C1=O,-5.3%
21,Cc1ccc(S(=O)(=O)c2c(N)n(NC(=O)c3ccco3)c3nc4ccccc4nc23)cc1,-41.3%
22,COc1cccc2cc(-c3ccnc(N)n3)oc12,18.3%
23,Cc1ccc(NC2=CC(=O)C(=O)c3ccccc32)cc1,56.2% (active)
24,COc1ccccc1NC1=C(N2CCCCC2)C(=O)c2ccccc2C1=O,2.6%
25,COc1ccc(C(NC(C)=O)c2cc(Cl)c3cccnc3c2O)cc1OC (stereo not drawn),55.7% (active)
26,COc1cccc(C=Nc2ccc(C)c(F)c2)c1O,15.7%
